The panel holds about 83,000 compounds, 20% with a hit somewhere; the sample as a whole holds those more often.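 Assay: single dose, 48 h. Readout: percent growth (0 = no net growth; negative = cell death). Active: <10.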 Activity calls are given as the source filed them.
What follows are compounds tested on HS 578T breast (assay: NCI-60 one-dose screen, 48 h (100 = growth as untreated, 0 = no growth, -100 = all killed)). Conditions: 10 µM unless noted.

| Structure (SMILES) | growth |
| --- | --- |
| Cc1cc(S(=O)(=O)/N=C(\N)n2nc(C)c(C)c2C)c(SCc2ccccc2)cc1Cl | 77.4% (inactive) |
| CS(=O)(=O)Nc1cncc(-c2ccc3ncnc(Nc4cncc(Cl)c4)c3c2)c1 | 56.6% (inactive) |
| CC(C)(Sc1cc(C(C)(C)C)c(OC(=O)CCCC(=O)O)c(C(C)(C)C)c1)Sc1cc(C(C)(C)C)c(OC(=O)CCCC(=O)O)c(C(C)(C)C)c1 | 57% (inactive) |
| COc1cc2c(c(OC)c1OC)CCC(c1cccc(NC(=O)c3ccc(Br)cc3)c1)O2 (stereo not drawn) | 90.4% (inactive) |
| COc1ccc(CNc2c3ccccc3nc3ccccc23)cc1 | 58% (inactive) |
| N#CSc1c[nH]c2cccc(/C=C/C(=O)/C=C(/C=C/c3cccc4[nH]cc(SC#N)c34)OB(F)F)c12 | 26.3% (inactive) |
| CC1=NC2=Nn3c(c4cnn(-c5ccccc5)c4n/c3=N\N)NN2C(c2ccccc2)=C1 | 80.5% (inactive) |
| COc1ccc(\C=N/N=C(N)/C(N)=N\N=C/c2ccc(OC)cc2)cc1 | 87.3% (inactive) |
| NC(=O)c1cccc(-n2ccc3cc(NC(=O)c4ccc(N5CCOCC5)c(C(F)(F)F)c4)ccc32)n1 | 14% (inactive) |
| COc1ccc(-c2nc3cc(C(=O)NCc4ccccc4)ccc3n2C2CCCCC2)cc1 | 76.3% (inactive) |
| CN(C)CC(C)(C)C(=O)/C=C/c1ccccc1 | -2.87% [25 µM] (active) |
| C=CCn1c(SCC(=O)Nc2ccc(C(=O)/C=C/c3ccc(Cl)cc3)cc2)nnc1-c1ccc(Br)cc1 | 71.9% (inactive) |
| Cc1cn(-c2cc(NC(=O)c3cccc(C#Cc4cccc5[nH]nc(N)c45)c3)cc(C(F)(F)F)c2)cn1 | 31.4% (inactive) |

Reference: PubChem BioAssay (NCI)
